# Values joined by “and” are separate entries in the source; they are usually repeats but may differ in a detail not shown here. Equal entries are not always repeated. Active and inactive are the calls of the source. The calls were made as follows: active = hit-call score of the fitted dose curve at least 0.9, where 1 is the maximum; inactive = score below 0.9.
# Assays:
# [1] = BSK_4H_Eotaxin3: BioMAP Diversity Plus: 4H Assay for Eotaxin 3 Biomarker Activity (AID 2283000); conditions: primary human endothelial cells (HUVEC); actives raise or lower the signal;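 as to outcome: CCL26 protein level quantified by ELISA in parallel with SRB cytotoxicity check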
# Outline: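 Chemicals were added to human umbilical vein endothelium cultures, and Eotaxin-3 was quantified by ELISA at 24 h. Values were derived by bidirectional fitting with DMSO serving as negative control and activity baseline.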
# [2] = read-out: Interleukin-1 alpha (IL1a), IL1A (gene 3552); assay: BSK_BE3C_IL1a: BioMAP Diversity Plus: BE3C Assay for Interleukin-1 alpha (IL1a) Biomarker Activity (AID 2283016); conditions: primary human bronchial epithelial cells; actives raise or lower the signal
# Outline: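 Measured in human lung primary bronchial epithelial cells: IL-1a by ELISA at 24 h after dosing, with bidirectional fitting against DMSO.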
# [3] = read-out: Monocyte Chemoattractant Protein-1 (MCP1), CCL2 (gene 6347); assay: BSK_3C_MCP1: BioMAP Diversity Plus: 3C Assay for Monocyte Chemoattractant Protein-1 (MCP1) Biomarker Activity (AID 2283017); conditions: primary human endothelial cells (HUVEC); actives raise or lower the signal
# Outline: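 ELISA read-out of MCP-1 from human umbilical vein endothelial cell cultures harvested 24 h post-dosing. Gain or loss of signal was fitted relative to DMSO.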
# [4] = read-out: Monocyte Chemoattractant Protein-1 (MCP1), CCL2 (gene 6347); assay: BSK_4H_MCP1: BioMAP Diversity Plus: 4H Assay for Monocyte Chemoattractant Protein-1 (MCP1) Biomarker Activity (AID 2283018); conditions: primary human endothelial cells (HUVEC); actives raise or lower the signal
# Outline: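 Primary human umbilical vein endothelium is exposed to chemical for 24 h before MCP-1 is assayed by ELISA. Concentration-response fitted bidirectionally relative to DMSO.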
# [5] = read-out: Monokine induced gamma interferon (MIG), CXCL9 (gene 4283); assay: BSK_3C_MIG: BioMAP Diversity Plus: 3C Assay for Monokine induced gamma interferon (MIG) Biomarker Activity (AID 2283021); conditions: primary human endothelial cells (HUVEC); actives raise or lower the signal
# Outline: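 ELISA-measured MIG in dosed HUVEC 3C cultures at 24 h, analysed by bidirectional fitting with DMSO defining baseline activity.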
# [6] = BSK_3C_SRB: Viability Assessment in the BioMAP Diversity Plus: 3C Assay (AID 2283023); conditions: primary human endothelial cells (HUVEC);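 also: fitted both ways against DMSO so a hit may be signal rise or drop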
# Outline: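 Absorbance at 560 nm of sulforhodamine B-stained (0.1%) total protein served as a cytotoxicity readout in human umbilical vein endothelial cells, 24 h after chemical treatment. Signal was fitted bidirectionally relative to DMSO.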
# [7] = BSK_4H_SRB: Viability Assessment in the BioMAP Diversity Plus: 4H Assay (AID 2283027); conditions: primary human endothelial cells (HUVEC);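 also: cells exposed to compound for 24 h before staining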;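 as to AC50: curves fitted both ways versus DMSO so AC50 may be loss or gain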
# Outline: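 Cytotoxicity readout: sulforhodamine B (0.1%) staining of total protein after 10% TCA fixation, measured at 560 nm in human umbilical vein endothelium at 24 h. DMSO set the baseline; fitting was bidirectional.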
# [8] = read-out: Monokine induced gamma interferon (MIG), CXCL9 (gene 4283); assay: BSK_BE3C_MIG: BioMAP Diversity Plus: BE3C Assay for Monokine induced gamma interferon (MIG) Biomarker Activity (AID 2283035); conditions: primary human bronchial epithelial cells; actives raise or lower the signal;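 also: MIG protein measured by ELISA in BE3C cultures after 24 h of dosing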
# Outline: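 hu bronchial epithelial 1° cells, 24 h cpd; MIG by ELISA; bidirectional fit, DMSO = baseline.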
# [9] = read-out: Plasminogen activator inhibitor-1 (PAI1), SERPINE1 (gene 5054); assay: BSK_BE3C_PAI1: BioMAP Diversity Plus: BE3C Assay for Plasminogen activator inhibitor-1 (PAI1) Biomarker Activity (AID 2283037); conditions: primary human bronchial epithelial cells; actives raise or lower the signal
# Outline: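 In this multiplexed primary-cell system, bronchial epithelial cells receive test chemical and are sampled at 24 h. PAI-1 is read by ELISA, with DMSO serving as negative control for bidirectional fitting.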
# [10] = read-out: Urokinase-type plasminogen activator receptor (uPAR), PLAUR (gene 5329); assay: BSK_BE3C_uPAR: BioMAP Diversity Plus: BE3C Assay for Urokinase-type plasminogen activator receptor (uPAR) Biomarker Activity (AID 2283039); conditions: primary human bronchial epithelial cells; actives raise or lower the signal;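 also: uPAR protein level measured by ELISA on the cells; cells exposed to compound for one day before measurement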
# Outline: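 Chemically treated human bronchial epithelial cells (lung primary) are assayed for uPAR by ELISA after 24 h, with data fitted in both directions using DMSO as negative control.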
# [11] = read-out: Tissue plasminogen activator (tPA), PLAT (gene 5327); assay: BSK_BE3C_tPA: BioMAP Diversity Plus: BE3C Assay for Tissue plasminogen activator (tPA) Biomarker Activity (AID 2283041); conditions: primary human bronchial epithelial cells; actives raise or lower the signal;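 also: tPA level quantified by ELISA one day after compound addition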
# Outline: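 Using human lung primary bronchial epithelial cells, tPA was measured by ELISA 24 h after dosing; data fitted relative to DMSO.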
# [12] = read-out: Interleukin-8 (IL8), CXCL8 (gene 3576); assay: BSK_CASM3C_IL8: BioMAP Diversity Plus: CASM3C Assay for Interleukin-8 (IL8) Biomarker Activity (AID 2283042); conditions: primary human coronary artery smooth muscle cells; actives raise or lower the signal;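 also: IL-8 protein level quantified by ELISA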
# [13] = read-out: Human Leukocyte Antigen - DR isotype (HLADR), HLA-DRA (gene 3122); assay: BSK_CASM3C_HLADR: BioMAP Diversity Plus: CASM3C Assay for Human Leukocyte Antigen - DR isotype (HLADR) Biomarker Activity (AID 2283043); conditions: primary human coronary artery smooth muscle cells; actives raise or lower the signal;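 also: cell-surface HLA-DR protein level quantified by ELISA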
# [14] = read-out: Macrophage colony-stimulating factor (MCSF), CSF1 (gene 1435); assay: BSK_CASM3C_MCSF: BioMAP Diversity Plus: CASM3C Assay for Macrophage colony-stimulating factor (MCSF) Biomarker Activity (AID 2283044); conditions: primary human coronary artery smooth muscle cells; actives raise or lower the signal;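 also: M-CSF protein amount quantified by ELISA after 24 h exposure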
# [15] = read-out: Low-density lipoprotein receptor (LDLR), LDLR (gene 3949); assay: BSK_CASM3C_LDLR: BioMAP Diversity Plus: CASM3C Assay for Low-density lipoprotein receptor (LDLR) Biomarker Activity (AID 2283045); conditions: primary human coronary artery smooth muscle cells; actives raise or lower the signal;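 also: LDLR protein level on the cell surface quantified by ELISA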
# [16] = read-out: Monocyte Chemoattractant Protein-1 (MCP1), CCL2 (gene 6347); assay: BSK_CASM3C_MCP1: BioMAP Diversity Plus: CASM3C Assay for Monocyte Chemoattractant Protein-1 (MCP1) Biomarker Activity (AID 2283046); conditions: primary human coronary artery smooth muscle cells; actives raise or lower the signal;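 also: MCP-1 level quantified by ELISA 24 h after dosing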
# [17] = BSK_CASM3C_Proliferation: Cell Proliferation Assessment in the BioMAP Diversity Plus: CASM3C Assay (AID 2283047); conditions: primary human coronary artery smooth muscle cells;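 also: sub-confluent cells exposed 48 h before staining; fitted both ways against DMSO so gain or loss of cell number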
# [18] = BSK_CASM3C_SRB: Viability Assessment in the BioMAP Diversity Plus: CASM3C Assay (AID 2283050); conditions: primary human coronary artery smooth muscle cells;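 also: total protein by SRB staining as cytotoxicity measure in parallel cultures; cells exposed to compound for 24 h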
# [19] = read-out: Interleukin-8 (IL8), CXCL8 (gene 3576); assay: BSK_hDFCGF_IL8: BioMAP Diversity Plus: hDFCGF Assay for Interleukin-8 (IL8) Biomarker Activity (AID 2283058); conditions: primary human foreskin fibroblasts; actives raise or lower the signal
# Outline: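 Cells used are human skin primary fibroblasts. Chemical is added, cultures run 24 h, then IL-8 is quantified by ELISA, and gain or loss versus DMSO control is fitted in both directions.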
# [20] = BSK_hDFCGF_Proliferation: Cell Proliferation Assessment in the BioMAP Diversity Plus: hDFCGF Assay (AID 2283059); conditions: primary human foreskin fibroblasts;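 also: curves fitted for both rise and fall of signal versus DMSO baseline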
# Outline: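 Steps: dose primary human dermal fibroblasts (foreskin); […] fix in 10% TCA; stain with 0.1% SRB; read 560 nm; fit gain or loss of signal against DMSO.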
smiles,measurement,setting,value
CCCCC(CC)COC(=O)C=Cc1ccc(OC)cc1 (stereo not given),AC50,[1],24.2 µM (active) and 18.9 µM (active)
same,outcome,[2],inactive
same,AC50,[3],33 µM (active)
same,AC50,[4],20 µM (active) and 27.4 µM (active)
same,outcome,[5],inactive
same,AC50,[6],31.8 µM (active) and 31.4 µM (active)
same,AC50,[7],39 µM (active) and 36.8 µM (active)
same,outcome,[8],inactive
same,outcome,[9],inactive
same,outcome,[10],inactive
same,outcome,[11],inactive
same,outcome,[12],inactive
same,AC50,[13],13.9 µM (active) and 7.28 µM (active)
same,outcome,[14],inactive
same,outcome,[15],inactive
same,outcome,[16],inactive
same,outcome,[17],inactive
same,outcome,[18],inactive
same,outcome,[19],inactive
same,AC50,[20],13.2 µM (active) and 11.7 µM (active)
Cc1c(C(N)=O)cc([N+](=O)[O-])cc1[N+](=O)[O-],outcome,[1],inactive
same,outcome,[2],inactive
same,outcome,[3],inactive
same,outcome,[4],inactive
same,outcome,[5],inactive
same,outcome,[6],inactive
same,outcome,[7],inactive
same,outcome,[8],inactive
same,outcome,[9],inactive
same,outcome,[10],inactive
same,outcome,[11],inactive
same,outcome,[12],inactive
same,outcome,[13],inactive
same,outcome,[14],inactive
same,outcome,[15],inactive
same,outcome,[16],inactive
same,outcome,[17],inactive
same,outcome,[18],inactive
same,outcome,[19],inactive
same,outcome,[20],inactive
